In all, about 110,000 compounds were measured (“z-score”: median about -0.1, highest 2% from about 2 on). Many of the other results were omitted from the sample, so the highest values are more common in it than they were. The source made the active and inactive calls.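 Rule for the calls: active = z-score in the third read window above 3 or below -3; inactive = the rest.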

In the assay the target is Metabotropic glutamate receptor 8 (Rattus norvegicus) (UniProt P70579). Briefly: rat mGluR8 modulators via GIRK flux, primary screen, cell-based, thallium flux, HTS (AID 488969). To be noted: HEK293 rat mGluR8, GIRK (G protein-gated inwardly rectifying potassium channel) thallium flux, FluoZin2; at 10 µM; stronger effect = higher value; submaximal glutamate (EC20) added with thallium.
Metabotropic glutamate receptor 8 (Rattus norvegicus), sequence (P70579 whole entry, looked up): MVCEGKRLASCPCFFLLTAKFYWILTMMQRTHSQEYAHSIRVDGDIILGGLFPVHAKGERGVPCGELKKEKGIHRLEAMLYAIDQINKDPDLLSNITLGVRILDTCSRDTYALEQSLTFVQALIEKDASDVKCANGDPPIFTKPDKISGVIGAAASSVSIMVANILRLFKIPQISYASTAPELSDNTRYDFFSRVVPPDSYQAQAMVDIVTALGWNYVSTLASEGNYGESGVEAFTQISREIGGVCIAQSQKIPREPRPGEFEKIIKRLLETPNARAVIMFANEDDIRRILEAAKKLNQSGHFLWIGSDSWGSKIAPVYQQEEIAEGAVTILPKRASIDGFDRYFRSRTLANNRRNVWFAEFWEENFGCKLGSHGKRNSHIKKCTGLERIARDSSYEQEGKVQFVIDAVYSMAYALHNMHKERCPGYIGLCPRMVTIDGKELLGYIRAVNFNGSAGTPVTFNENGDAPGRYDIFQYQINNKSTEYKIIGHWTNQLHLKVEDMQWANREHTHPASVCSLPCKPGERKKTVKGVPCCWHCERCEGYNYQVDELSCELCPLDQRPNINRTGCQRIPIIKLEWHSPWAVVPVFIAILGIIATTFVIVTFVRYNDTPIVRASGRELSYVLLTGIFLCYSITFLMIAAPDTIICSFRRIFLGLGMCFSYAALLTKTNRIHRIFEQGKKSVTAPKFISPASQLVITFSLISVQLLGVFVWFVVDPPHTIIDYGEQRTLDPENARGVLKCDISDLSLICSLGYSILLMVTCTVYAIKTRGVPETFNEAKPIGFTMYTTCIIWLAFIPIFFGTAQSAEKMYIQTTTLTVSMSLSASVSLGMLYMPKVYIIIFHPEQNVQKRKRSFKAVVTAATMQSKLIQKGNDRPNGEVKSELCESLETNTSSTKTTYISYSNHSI
For `Cc1ccc(S(=O)(=O)NCCCCC(NC(=O)OC(C)(C)C)C(=O)O)cc1` (stereo not drawn) (tested in a mixture with another compound), the z-score was -0.148.

As for `O=C(NC(=S)N1CCCc2ccccc21)c1ccc([N+](=O)[O-])cc1`, the z-score was 14.7 (active).

Turning to `O=C(O)C1CC=CCC1C(=O)Nc1cc(Cl)ccc1Cl` (stereo not drawn), the z-score is -0.205.

Consider `O=C(Nc1ccc(N2CCCC2)c(S(=O)(=O)Nc2cccc(C(F)(F)F)c2)c1)c1cccs1`, for which the z-score was -0.233.

`Cn1c(=O)cc(OCCCC(=O)Nc2ccc3c(c2)OCCO3)c2ccccc21`: the z-score was -0.101.

Consider `CCCCOC(=O)c1ccc(NC(=S)NC(=O)c2c(Cl)cnn2C)cc1`, for which the z-score is 11.2 (active).

Turning to `Clc1ccccc1CN(Cc1ccccc1)C(c1cccs1)c1nnnn1C1CCCC1` (stereo not drawn), the z-score is -0.135.

Regarding `O=C(CN1C(=O)NC2(CCc3ccccc32)C1=O)Nc1ccc(N2CCOCC2)cc1` (stereo not drawn), the z-score was -0.205.

Regarding `CO/N=C/c1ccc(Sc2ccccc2)c([N+](=O)[O-])c1`, the z-score is -0.0163.

As to `COc1ccc(S(=O)(=O)CCC(=O)NCCc2cccc(C)c2)cc1`, the z-score is 0.00176.

As for `Cc1ccccc1OCC(=O)N/N=C/c1cccn1C`, the z-score came to 2.42.

Consider `COCCCNCCCOc1ccc(C)cc1Br`, for which the z-score is -0.00352.

As to `Cc1cc(/C=C(\C#N)C(=O)NC2CC2)c(C)[nH]1`, the z-score was 0.155.

As to `Cc1ccc(C(=O)N2CC(=O)Nc3ccc(F)cc3C2c2ccccc2)cc1[N+](=O)[O-]` (stereo not drawn), the z-score is -0.229.

`Fc1cccc2sc(Nc3nc4c(F)cccc4s3)nc12` came in with a z-score of 2.09.

As to `CCCCN=Cc1sc2ccc(OCC)cc2c1O`, the z-score is -0.188.

On to `O=C(NCC(=O)N(CC1CCCO1)C(C(=O)NC1CCCCC1)c1ccc(F)cc1)c1ccco1` (stereo not drawn), for which the z-score is 0.579.

`CCCn1nnc(NC(=O)COc2cc(C)ccc2C(C)C)n1` displayed a z-score of 2.14.

Take `Cc1cc2[nH]c(=S)[nH]c2cc1C`: the z-score is 0.151.

For `O=C(Nc1cccc(C(=O)N2CCCC2)c1)c1ccccc1Cl`, the z-score was -0.0275.

As to `COc1ccc2nc(Nc3nc4cc5c(cc4s3)OCO5)sc2c1`, the z-score was 0.175.

On to `Cc1nc(Nc2ccccc2)[nH]c(=O)c1CCC(C)C`, for which the z-score is 2.73.

In the case of `FC(F)(F)c1cnc(NNC(=S)Nc2ccc(Cl)cc2)c(Cl)c1`, the z-score was 6.35 (active).

Consider `OCCNc1nc(N2CCCC2)nc(N2CCCC2)n1`, for which the z-score amounted to -0.968.

`Cc1ccc(S(=O)(=O)N2CCC(C(=O)N3CCC(C(=O)NCC4CCCO4)CC3)CC2)cc1` (stereo not drawn): the z-score is 0.137.

On to `CCCCn1c(-c2csc(CC)c2)n[nH]c1=S`, for which the z-score was determined as 2.15.

On to `CC1=NN(C(=O)c2ccc(C)cc2)C(O)(C(F)(F)OC(F)(F)F)C1` (stereo not drawn), for which the z-score came to -0.0203.

In the case of `COc1ccccc1C(=O)NCC(=O)N/N=C/c1cc(Br)ccc1OC(=O)/C=C\c1ccco1`, the z-score is -0.122.

As to `COCC(=O)Nc1cc([N+](=O)[O-])ccc1C`, the z-score was -0.258.

As to `Cc1csc(NC(=O)Nc2cccc(Cl)c2)n1`, the z-score is 0.398.

Molecule `CN(C)CC(O)COc1cccc(OCC(O)CN(C)C)c1` (stereo not drawn) returned a z-score of -0.132.

In the case of `CC1=NN(C(=O)COc2ccccc2C)C(O)(c2ccc(Cl)cc2)C1` (stereo not drawn), the z-score is -0.867.

For the molecule `O=C(Nc1nccs1)c1ccc2nccnc2c1`, the z-score is 0.133.

For `CC(C)(C)c1ccc(-c2n[nH]c(=S)n2C2CCCC2)cc1`, the z-score is 4.4 (active).

With `Cc1ccccc1OCC(=O)NNC(=S)NC(=O)c1ccco1`, the z-score was 8.07 (active).

As for `Cc1c(C#N)c2ncn(Cc3ccccn3)c(=O)c2n1-c1ccccc1`, the z-score worked out at -0.89.

`CCOC(=O)c1c(-c2ccc(OC)cc2)csc1/N=C/N(C)C`: the z-score is -0.193.

`CSCSC1=C(C#N)C(c2ccccc2Cl)C(C(C)=O)=C(C)N1` (stereo not drawn) showed a z-score of -2.68.

Consider `NC(=O)SCC(=O)Nc1cccc(Cl)c1`, for which the z-score amounted to 2.86.

With `CC1CN(C(=S)NC(=O)c2ccc([N+](=O)[O-])cc2)CC(C)O1` (stereo not drawn), the z-score is 0.605.

Turning to `Cc1ccccc1C(=O)Nc1ccccc1C(=O)N/N=C\c1ccco1`, the z-score is 5.6 (active).

Turning to `CO/N=C/NC(=O)c1c(OC)ccnc1Oc1cccc(C(F)(F)F)c1`, the z-score stood at 0.0176.

For `COc1ccc(OC)c(NC(=O)C2CC(=O)N(c3ccc(Br)cc3)C2)c1` (stereo not drawn), the z-score is 3.63 (active).

Turning to `CNC(=S)N/N=C1\C(=O)c2cccc3cccc1c23`, the z-score is 14.1 (active).

Consider `CC(C)CCNc1nc2c(cc1C#N)COC(C)(C)C2`, for which the z-score was -0.377.

Take `CC(C)C(NS(=O)(=O)c1cccc2nsnc12)C(=O)NCc1ccc2c(c1)OCO2` (stereo not drawn): the z-score was determined as -0.269.

Turning to `Cc1ccc(C)c2[nH]c(=O)c(C(c3nnnn3Cc3ccccc3)N3CCc4ccccc4C3)cc12` (stereo not drawn), the z-score was -0.148.

For the molecule `CCN(CC)C(=O)c1ccc(C)c(Br)c1`, the z-score is -0.37.

As for `O=C(c1ccccc1)c1ccc(Oc2ncccn2)cc1`, the z-score was -0.321.

`CN(C)CCCNCCNC(=O)/C=N\O`: the z-score is -0.494.

Take `CC(C)COC(=O)c1cccc2c1-c1ccccc1/C2=N\O`: the z-score was -0.108.

Take `O=C(CCC(=O)OCc1ccc(Br)cc1)Nc1ccccc1`: the z-score worked out at -0.0471.

Take `CCCCN(C)C1=CC2=CC(=C(C#N)C#N)CCC2CC1` (stereo not drawn): the z-score is 5.11 (active).

`O=C(COC(=O)c1ccc2c(=O)n3c(nc2c1)CCC3)Nc1ccccc1F` gave a z-score of -0.441.

Regarding `Cc1ccc(/C=C2/NC(=O)N(c3ccccc3)C2=O)o1`, the z-score was 0.187.

For `COc1cc(C)c(S(=O)(=O)N2CCOCC2)cc1C`, the z-score turned out to be 0.136.

On to `CCN1CCN(c2cc(C)c3cc(NC(=O)c4ccncc4)ccc3n2)CC1`, for which the z-score is 1.22.

As for `Cc1ccc(C)c(/C=N/NC(=S)NCCc2ccccc2)c1`, the z-score is 1.17.

Consider `NC(=S)NNC(=O)Nc1ccc(Cl)c(Cl)c1`, for which the z-score is 0.243.

`CCOc1cc(C(=O)OCC(=O)c2c(C)[nH]c3ccccc23)ccc1OCC(=O)N1CCOCC1`: the z-score is -0.335.

For `CCn1c2ccccc2c2cc(/C=N/n3c(C)nnc3C)ccc21`, the z-score is -1.04.

Turning to `COC(=O)/C(=C/Nc1cccc2ccccc12)[N+](=O)[O-]`, the z-score is -0.204.

As for `COC(=O)c1ccc(N2CCN(S(=O)(=O)c3ccccc3)CC2)c([N+](=O)[O-])c1`, the z-score was -0.111.

Consider `COC(=O)c1ccc(CSc2nnc(NC(=O)C3CC(=O)N(c4ccc5c(c4)OCCO5)C3)s2)cc1` (stereo not drawn), for which the z-score was found to be 0.162.

The molecule `O=C(NCC(=O)N(c1ccccc1)C(C(=O)NC1CCCC1)c1ccncc1)c1ccco1` (stereo not drawn) registered a z-score of -0.115.

With `O=C(CCl)Nc1ccccc1Sc1ccccc1`, the z-score is -0.216.

On to `CCn1c(CNC(=O)c2ccco2)nnc1SCC(=O)Nc1cc(C)c(C)cc1Br`, for which the z-score is -0.121.

Regarding `COCCCNS(=O)(=O)c1ccc(SC)cc1`, the z-score is -0.232.

As for `CCOC(=O)C1=c2s/c(=C\c3cccnc3)c(=O)n2C(N)=C(C(=O)OC)C1c1cccnc1` (stereo not drawn), the z-score was 0.984.

As to `CCOc1ccccc1C(=O)NC(CO)C(=O)O` (stereo not drawn), the z-score was -0.109.

With `COc1ccc(Cn2c(O)cc(=O)[nH]c2=O)cc1`, the z-score was 0.277.

In the case of `O=S(=O)(Nc1ccc2nc(C(F)(F)F)[nH]c2c1)c1ccccc1`, the z-score was 4.74 (active).

For the molecule `C=C(C)C1CC=C(C)/C(=N\NC(=O)CNc2ccccc2OC)C1` (stereo not drawn), the z-score is 0.0831.

`O=C(Nc1ccccc1)c1ccc(S(=O)(=O)N2CCCCC2)cc1`: the z-score was -0.0563.

`CCOC(=O)N1CCC(n2c(=S)[nH]c3ccccc3c2=O)CC1`: the z-score is 0.582.

In the case of `Nc1nc(CN2CCC(Cc3ccccc3)CC2)nc(Nc2ccccc2)n1`, the z-score is 2.39.

In the case of `CCCOC(=O)C1[C@H]2C(=O)N(C(C)c3ccc(OC)cc3)C[C@]23C=C[C@H]1O3` (stereo partly drawn), the z-score is 0.656.

In turn, `CS(=O)(=O)NCc1csc(-c2ccccc2)n1` had a z-score of 2.26.

On to `O=C(CSc1ccc(-c2ccco2)nn1)c1ccc(F)cc1`, for which the z-score is -0.0218.

Regarding `CS(=O)(=O)Nc1ccc2c(c1)nc1n2CCOC1`, the z-score was -0.149.

Turning to `Cc1c(C(=S)Nc2ccccc2)cnn1-c1ccccc1`, the z-score was -0.398.

Regarding `CN1CCN(CCCNC(=O)c2cn(C3CCCCC3)c(=O)c3c2c2ccccc2n3C)CC1`, the z-score is -0.464.

Take `CN1CCN(S(=O)(=O)c2ccc(Br)s2)CC1`: the z-score was -0.0381.

The molecule `CC(C)c1ccc(OCC(=O)NC(=S)Nc2ccc3c4c(cccc24)CC3)cc1` showed a z-score of 1.27.

Take `COc1cc(-n2c(C)nc3cc(C(=O)NCCN4CCOCC4)ccc32)cc(OC)c1OC`: the z-score is -0.57.

For the molecule `C=CCNC(=O)C1CC(=O)N(c2ccc(OCC(=O)Nc3ccc(C)cc3)cc2)C1` (stereo not drawn), the z-score is 0.104.

As to `CC1CCc2nn(CC(=O)N3CCN(C(=O)c4ccco4)CC3)cc2C1` (stereo not drawn), the z-score is 3.92 (active).

`COCCCn1c(SCc2nnc(-c3ccccc3)o2)nc2sc3c(c2c1=O)CCC3` yielded a z-score of -0.256.

As for `CCN(CC)c1ccc2cc(C=O)c(=O)oc2c1`, the z-score was 17.6 (active).

In the case of `COc1cccc(-n2c(=O)[nH]cc(C(=O)Nc3ccc(NC(C)=O)cc3)c2=O)c1`, the z-score worked out at -0.503.

With `Cn1c(=O)c2c(ncn2CC(=O)N/N=C/C(Br)=C/c2ccccc2)n(C)c1=O`, the z-score is 0.116.

Regarding `CCN(CC)C(=O)c1cnn(-c2ccccc2)c1NC(=O)c1cccs1`, the z-score is -0.27.

`COc1cc2c(cc1OC)C(C1C(=O)CCCC1=O)N(C(=O)CCl)CC2` (stereo not drawn): the z-score is -0.173.

For the molecule `COc1ccc(NC(=O)c2cccnc2SC)cc1S(=O)(=O)N1CCCCC1`, the z-score was determined as -0.467.

As to `CCOC(=O)C1=C(CSc2nc(-c3ccccc3)ccc2C#N)OC(N)=C(C#N)C1c1ccc(OC)cc1` (stereo not drawn), the z-score was 0.0604.

As for `C=CCn1c(Cc2cccs2)nnc1SCC(=O)c1ccc2ccccc2c1`, the z-score is -0.708.

In the case of `O=C(NC(=S)Nc1ccccc1N1CCCCC1)c1cccs1`, the z-score was -0.0387.

Molecule `CCn1nnc(NC(=O)COc2ccc(C3CCCCC3)cc2)n1` registered a z-score of 2.13.

For the molecule `CCOC(=O)c1c(C)[nH]c2c1cc(O)c1ccccc12`, the z-score is 4.58 (active).

On to `COC(=O)c1cc(OC)c(OC)cc1NCC(=O)Nc1ccc(OC)c(OC)c1`, for which the z-score is -0.419.

With `CC1(Br)C2CCCC1C2S(=O)(=O)c1ccccc1` (stereo not drawn), the z-score is -0.376.

On to `Cn1ncc(Cl)c1C(=O)Nc1ccncc1`, for which the z-score was 0.243.

`COC(=O)COc1cc(Br)c(/C=C2/SC(=O)N(CC(=O)N3CCCC3)C2=O)cc1OC`: the z-score stood at 0.0962.

Regarding `CNC(=S)Nc1cc(Cl)ccc1Oc1ccccc1`, the z-score was found to be 0.287.

`O=c1cc(NS(=O)(=O)c2ccccc2)nc(SCc2ccc(Cl)cc2)[nH]1`: the z-score was 0.485.

With `Cc1ccc(Cn2c(=N)n(CC(O)COc3ccccc3)c3ccccc32)cc1` (stereo not drawn), the z-score was found to be 2.98.

For the molecule `O=C(C[n+]1cc(-c2ccc(Cl)c(Cl)c2)n2c1CCC2)OCc1ccccc1`, the z-score was 0.0701.

Take `O=C(COC(=O)CCc1nc2ccccc2s1)Nc1ncc(Cl)cc1Cl`: the z-score turned out to be -0.33.

For the molecule `Cc1ccc(/C=N/n2c(COc3ccccc3)n[nH]c2=S)s1`, the z-score was 3.29 (active).

Consider `O=C1CN(C(=O)CSc2nc3cc(Cl)ccc3c(=O)n2Cc2ccccc2)c2ccccc2N1`, for which the z-score is 7.11 (active).

Consider `O=C1COc2ccc(C(=O)c3ccccc3C(=O)NCc3ccco3)cc2N1`, for which the z-score is 0.0372.

On to `COCCCN1C(=O)c2ccccc2C1C(=O)NC1CCCCCC1` (stereo not drawn), for which the z-score was found to be 0.0327.

Regarding `O=C(NCc1ccncc1)/C(=N/O)c1ccccc1`, the z-score was 1.14.
